NPC1 promoter act: activates the NPC1 promoter. Huh7 NPC1 promoter luciferase reporter, 24 h. Potency, µM (titrated, usually from 9.22 µM), without a hit: at the top dose activation, most hits filed as activators. 2.4% of 320,000 active. AID 485313; further: % of control where 0% means no effect; nearly all actives have a fitted effect of over 60% in size
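In 1536-well qHTS, Huh7 cells harboring an NPC1 promoter–luciferase construct received compound for 24 h; activation was quantified by luminescence following luciferase reagent addition.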
Rab9 prom act: activators of Rab9 promoter; Huh7 Rab9 promoter-luciferase reporter, luminescence, 24 h; Potency, µM (titrated, usually from 9.22 µM), inactives show at the top dose activation, negative = inhibition, most hits filed as activators; 2.8% of 320,000 active; further: % of control where 0% means no effect; nearly all actives have a fitted effect of over 60% in size
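Steps: seed 1500 Huh7 Rab9-luc cells per well, rest 2 h at 37 °C; add compound in DMSO; incubate 24 h; add luciferase reagent, 10 min ambient; read luminescence.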
ELG1 genotox: induces genotoxicity in HEK293T cells with luciferase-tagged ELG1; HEK293T ELG1-luciferase reporter, luminescence, 16 h; Potency, µM (doses to about 46 µM), for inactives: top-dose activity change, positive = activation, actives largely listed as activators; 1.3% of 330,000 active; AID 504466; further: % of control where 0% means no effect; nearly all actives have a fitted effect of over 60% in size
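ELG1-luciferase HEK293T cells, 2,000/well; compound pinned in; 16 hr, 37 °C, 5% CO2; ONE-Glo, 30 min RT; luminescence on CCD imager.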
ELG1 repair inh: blocks ELG1-dependent DNA repair in HEK293T cells; HEK293T ELG1-luciferase reporter, luminescence, 16 h; DNA damage induced by 5-fluorouridine; Potency, µM (top dose mostly 46.1 µM), inactives show at the top dose activity change, negative = inhibition, usual class: inhibitors; 2.3% of 330,000 active; further: on the % scale 0 is the no-effect control and ±100 the full control effect; nearly all actives have a fitted effect of over 55% in size
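5-Fluorouridine DNA damage + compound/DMSO, 2,000 cells/well, 16 h, 37 °C/5% CO2. ONE-Glo, 30 min RT, luminescence. Readout = decrease in reporter signal.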
FLuc counter: firefly luciferase modulation, counter-screen for miR-21 project; 6.9% of 360,000 active; purified FLuc, Km substrates, luminescence inhibition; P08659; Potency, µM (highest dose often 57.5 µM), without a hit: top-dose activity change, negative = inhibition, usual class: inhibitors; AID 588342;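 further: plate controls were vehicle for no effect and reference inhibitor for full effect; nearly all actives have a fitted effect of over 55% in size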
Target sequence (P08659 whole entry, looked up): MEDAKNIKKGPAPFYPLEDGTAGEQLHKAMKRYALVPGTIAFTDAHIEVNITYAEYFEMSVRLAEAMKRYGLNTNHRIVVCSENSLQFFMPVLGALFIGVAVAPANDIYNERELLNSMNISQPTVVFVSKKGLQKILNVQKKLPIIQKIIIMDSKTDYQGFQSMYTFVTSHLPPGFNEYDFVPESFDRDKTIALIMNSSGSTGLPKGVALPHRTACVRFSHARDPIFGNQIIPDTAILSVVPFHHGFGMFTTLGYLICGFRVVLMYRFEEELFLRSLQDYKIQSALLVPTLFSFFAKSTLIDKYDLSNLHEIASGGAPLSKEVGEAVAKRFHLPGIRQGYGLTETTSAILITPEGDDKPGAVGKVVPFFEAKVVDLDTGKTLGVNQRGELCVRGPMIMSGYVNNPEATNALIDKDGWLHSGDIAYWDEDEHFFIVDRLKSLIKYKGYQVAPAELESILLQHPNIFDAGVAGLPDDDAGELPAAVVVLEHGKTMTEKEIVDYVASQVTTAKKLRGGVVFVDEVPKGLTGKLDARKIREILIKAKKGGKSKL
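Purified P. pyralis luciferase (10nM final) with 10uM D-luciferin and 10uM ATP (Km levels) in 50mM Tris acetate pH 7.5, 10mM Mg acetate, 0.01% Tween-20, 0.05% BSA; qHTS 6-point titration, ~60 µM downward; luminescence read.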
SMN2 splice up: increases expression of the SMN2 splice variant. HEK293 SMN2-luciferase splicing reporter, luminescence, 30-36 h. Potency, µM (top dose mostly 46.1 µM), for the others: at the top dose activity change, positive = activation, usual class: activators. 2.8% of 210,000 active. AID 1458; further: % of control where 0% means no effect; nearly all actives have a fitted effect of over 55% in size
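HEK293 cells carry an SMN2 […]–luciferase reporter in which exon 7 inclusion puts luciferase in frame. Cells were plated 10-12 h before compound addition, then incubated 30-36 h at 37C. ONE-Glo luminescence was read; sodium butyrate at 4.5 mM final served as control.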
Active calls of the source: *; ? = inconclusive; · = no result given; [ ] = remark or other dose. Only some compounds are listed: those with a hit (about 9.2% of all), similar ones and a draw of the others. The call rests on the fitted dose curve; in most records, active means well fitted curve in the direction sought with a large enough effect; inconclusive means small, poorly fitted or top-dose-only effect, or another doubt; inactive means no such curve, though single readings can be large; an effect the other way counts as inactive or inconclusive. Potency means the concentration at half of the fitted maximal effect.

SMILES | NPC1 promoter act | Rab9 prom act | ELG1 genotox | ELG1 repair inh | FLuc counter | SMN2 splice up
CN(C)c1ccc(C(=O)NCC2CCCO2)cc1 (stereo not drawn) | ? | 27.9% | ? | ? | ? | 25.1µM*
COc1ccc2nc(N3C(=O)/C(=C/c4ccc(Cl)cc4)NC3=S)sc2c1 | 0.9% | 1.9% | -7.1% | 13.6% | 16.9µM* | -8.9%
COc1ccccc1C(=O)N1CCN(c2nc3cc(C)c(C)cc3cc2C#N)CC1 | 2.0% | -3.1% | 0.3% | 23.1µM* | -13.8% | -85.2%
Cc1cccc(-n2cc(-c3ccccc3)c3c(N4CCOCC4)ncnc32)c1 | -1.6% | 3.7% | -10.9% | 18.3µM* | -0.4% | -13.6%
O=C(CSc1nnc(-c2ccncc2)n1Cc1ccco1)N1c2ccccc2Sc2ccc(Cl)cc21 | -12.5% | -4.7% | -4.6% | 23.1µM* | 2.4% | -45.7%
CC(C)(C)NC(=O)C[C@H]1C[C@H](C(=O)N2CCOCC2)[C@@]2(CCC3CCCC3)c3[nH]c4cc(-c5ccco5)ccc4c3CCN2C1=O | · | · | -7.2% | 5.8% | · | ·
CCOC(=O)c1c(N)sc(C(N)=O)c1C | 10.3% | 1.3% | 2.9% | 7.1% | -13.7% | 11.6%
CCCC(=O)Nc1ccc2c(c1)Cc1ccccc1-2 | 1.78µM* | 2.51µM* | ? | ? | 9.53µM* | ·
COc1ccc(N2CCN(C(=O)c3ccccc3Br)CC2)c([N+](=O)[O-])c1 | -3.7% | -1.0% | -6.2% | -2.2% | -1.0% | -37.9%
CCn1c2ccccc2c2cc(NC(=O)c3ccccc3[N+](=O)[O-])ccc21 | -1.8% | -5.8% | 3.0% | ? | -1.9% | 8.9%
CC(=O)Nc1ccc(NC(=O)COC(=O)CCc2nc3ccccc3s2)cc1 | -0.8% | 0.7% | -1.3% | 2.7% | 1.9% | -3.6%
CC1CCCCN1C(=O)CSc1nnc(-c2ccccc2O)o1 (stereo not drawn) | 2.82µM* | 3.55µM* | 5.17µM* | ? | 21.3µM* | ·
Cc1ccc(/C(N)=N/OC(=O)c2ccc(Cl)cc2Cl)cc1 | 3.16µM* | 2.51µM* | ? | ? | 1.07µM* | 11.2µM*
Oc1ccc(-c2nnc(-c3ccc(O)cc3)nn2)cc1 | 3.16µM* | 3.98µM* | 18.4% | ? | 2.69µM* | 14.1µM*
Cc1ccccc1NC(=O)Nc1ccccn1 | ? | ? | 12.7% | ? | -10.6% | ·
c1ccc(CSc2ccc(-c3ccccn3)nn2)nc1 | 2.82µM* | 2.51µM* | ? | ? | ? | 11.2µM*
Cc1nn(C)c(C)c1S(=O)(=O)N1CCC(C(=O)Nc2ccc3c(c2)OCCO3)CC1 | 10.7% | 20.3% | 18.4µM* | ? | 15.1µM* | 1.3%
CC1=C(C(=O)OCC2CCCCC2)C(c2ccc(O)cc2)NC(=O)N1 (stereo not drawn) | 1.7% | -5.0% | 0.2% | -7.7% | 0.5% | ·
COc1ccc2c(CNCc3ccco3)c(C(=O)O)n(Cc3cccc(F)c3)c2c1 | · | · | · | · | -15.9% | ·
CCS(=O)(=O)c1ccc2oc(SCC(=O)c3c(N)n(C4CC4)c(=O)[nH]c3=O)nc2c1 | -2.4% | -4.7% | 1.3% | -13.7% | 0.9% | ·
CC(C)(C)c1csc(NC(=O)c2ccc(Cl)s2)n1 | ? | ? | 3.5% | 14.8% | 6.75µM* | -17.0%
COc1ccc(C(=O)CN2C(=O)N(c3cc(C)ccc3C)S(=O)(=O)c3ccccc32)cc1 | · | · | · | · | -0.2% | ·
COc1ccc2c(Sc3ccccc3)c(C(=O)NCc3ccc(OC(C)C)cc3)[nH]c2c1 | · | · | · | · | -0.7% | ·
CC(C)CNC(=O)c1cc(-c2ccc(Cl)c(Cl)c2)on1 | ? | 4.47µM* | 11.6% | ? | -10.8% | 18.6%
COc1ccc(NC(=O)C(=S)NC2CCCCC2)cc1 | 1.58µM* | 2.82µM* | 8.2µM* | ? | 5.36µM* | 12.6µM*
SMILES | NPC1 promoter act | Rab9 prom act | ELG1 genotox | ELG1 repair inh | FLuc counter | SMN2 splice up
O=C(CCN1C(=O)/C(=C\c2ccccc2F)SC1=S)Nc1ccc(C(=O)O)c(O)c1 | -3.6% | 0.7% | 3.2% | 23.3% | 5.36µM* | ·
Cc1ccc(CN(C)C(=O)c2cccc(S(=O)(=O)N3CCCC3)c2)o1 | · | · | 3.3% | 9.8% | · | ·
CCc1ccc2oc(-c3cccc(NC(=O)COc4ccccc4Cl)c3)nc2c1 | · | · | · | · | ? | 23.0%
CC(=O)n1cc(N(C(=O)CCl)c2ccc(Cl)cc2)c2ccccc21 | -40.1% | -57.4% | -19.1% | ? | -0.7% | ·
Cc1cc(C(=O)CN2C(=O)NC3(CCCCC3)C2=O)c(C)n1-c1ccc2c(c1)OCO2 | -0.8% | -2.9% | -0.5% | -9.2% | -7.0% | -7.1%
O=C(Nc1nc2ccccc2[nH]1)c1cccc(F)c1 | ? | ? | 2.91µM* | ? | 3.01µM* | ·
CCC(=O)N(Cc1cc(=O)[nH]c2ccccc12)c1ccccc1 | 1.8% | -1.9% | 0.0% | -11.4% | -0.1% | ·
Cc1cc(C)c(NC(=O)c2ccc(CN3CCc4ccccc4C3)cc2)c(C)c1 | -2.1% | -3.5% | -5.6% | ? | -0.1% | -39.5%
O=C(OCc1ccccc1)N1CCc2ccccc21 | 0.631µM* | 1.58µM* | 16.4µM* | ? | 2.69µM* | ·
Fc1cc(F)cc(NC(=S)N2CCC(c3ccccc3)C2)c1 (stereo not drawn) | ? | 3.55µM* | ? | ? | ? | 12.6µM*
COc1ccc(CNC(=O)Cc2c(C)c3c(O)cc(C)cc3oc2=O)cc1 | · | · | · | · | 1.5% | 21.2%
O=C(OCc1nnc(-c2ccc(Cl)cc2)o1)c1ccncc1 | 8.4% | -3.1% | -2.4% | 4.8% | ? | -1.2%
c1ccc(-n2cnc3cc(NCc4ccncc4)ccc32)cc1 | 21.6% | ? | 1.3% | ? | 23.9µM* | -96.1%
CCC(=O)N1CCN(c2nc3ccc(Br)cc3s2)CC1 | ? | ? | ? | ? | 15.1µM* | ·
CCOc1ccc(CC(=O)NNC(=O)NC2CCCCC2)cc1 | 0.5% | 1.6% | 2.5% | 9.4% | -1.5% | 2.5%
Cc1[nH]nc(Nc2ccc(Br)cc2)c1[N+](=O)[O-] | 2.82µM* | 3.16µM* | ? | ? | 9.53µM* | ·
CN(C)c1ccc(NC(N)=S)cc1 | 1.6% | -5.6% | -0.2% | 2.7% | 3.9% | ?
COc1ccccc1OCCn1c(C(C)Oc2ccccc2)nc2ccccc21 (stereo not drawn) | · | · | · | · | -17.5% | -28.0%
COc1ccc2c(c1)cc1c(=O)n(CC(=O)NCc3ccco3)nc(C)n12 | · | · | · | · | 0.3% | 1.9%
N#C/C(=C\c1ccccn1)c1nc2ccccc2s1 | 1.7% | ? | ? | ? | 3.38µM* | 15.1%
CCN(CC)C(=O)[C@H]1C[C@H](CC(=O)NCCc2ccccn2)C(=O)N2CCc3c([nH]c4ccc(Cl)cc34)[C@]12C | · | · | -0.7% | -19.6% | · | ·
COc1ccc(-c2nnc3c4ccccc4c(C)nn23)cc1 | ? | ? | ? | ? | 15.1µM* | ?
CCN(CC)S(=O)(=O)c1cccc(-c2nnc(SCc3nnc(-c4cccs4)o3)n2N)c1 | 9.3% | 3.7% | -14.6% | 20.6µM* | -5.5% | -15.9%
Cc1oc2c(c1C(=O)O)C(=O)c1ccccc1C2=O | 13.7% | ? | -3.3% | 8.2µM* | -6.4% | -13.1%
Cc1cccc(-n2c(C)cc(/C=N/n3cnnc3)c2C)c1 | 1.3% | -1.8% | -7.5% | 1.0% | -0.2% | -7.6%
O=C(c1csc(Nc2ccccc2Cl)n1)N1CCCC1 | ? | ? | 20.2% | ? | ? | 12.6µM*
N/C(=N\OC(=O)c1ccc([N+](=O)[O-])cc1)c1cccnc1 | -0.8% | -4.8% | ? | ? | 2.69µM* | ·

From PubChem BioAssay
